Compound activity from PubChem.
Shown are actives, neighbours in structure and some others; about 3% of the full set was active somewhere.
L929 necroptosis: blocks zVAD induced death of L929 cells | L929 zVAD necroptosis rescue, ATP luminescence, 24 h; with zVAD 60 µM | viability rescue, % at 10 µM | actives 0.38% (n = 220,000) | AID 1377;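 active = activation, scaled between plate controls, above about 75%, limit read from the data; inactive = activation under that limit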;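 note: 0% = zVAD with DMSO and 100% = DMSO alone without zVAD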
TNF necrop inh: TNF-alpha cell death inhibition in Jurkat FADD-/- cells; Jurkat FADD-/- TNF necroptosis rescue, ATP luminescence, 24 h; 0 = TNF only, 100 = no-TNF cells; activation (protection from cell death), % at 10 µM; actives 0.068% (n = 220,000);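 active = activation, meaning protection from cell death, of at least 50% relative to plate controls; inactive = activation below 50%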;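 note: necroptosis triggered by 40 ng/mL TNF-alpha added together with compound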
ROMK primary: modulates human ROMK potassium channel activity; AID 1918; B-score at 10 µM; P48048; Tet-inducible ROMK, thallium flux fluorescence; actives lie on both sides; actives 2% (n = 130,000);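 active = signal ratio slope over the read window, or its plate-corrected B-score, at least 3 SD from the plate mean, either direction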;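 note: B-score of the F/F0 ratio slope over 7 to 12 s after thallium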
14-3-3 Bad inh: disrupts binding of bovine 14-3-3 zeta to phospho-Bad peptide; AID 781; actives 0.71% (n = 220,000); inhibition, % at 21.7 µM; TR-FRET 14-3-3zeta/Dy647-pBad peptide displacement, 1 h; P63103;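 active = inhibition above about 70%, limit read from the data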;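 note: 0% = full 14-3-3 plus peptide FRET controls and 100% = background without 14-3-3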
Target sequence (P63103 whole entry, looked up): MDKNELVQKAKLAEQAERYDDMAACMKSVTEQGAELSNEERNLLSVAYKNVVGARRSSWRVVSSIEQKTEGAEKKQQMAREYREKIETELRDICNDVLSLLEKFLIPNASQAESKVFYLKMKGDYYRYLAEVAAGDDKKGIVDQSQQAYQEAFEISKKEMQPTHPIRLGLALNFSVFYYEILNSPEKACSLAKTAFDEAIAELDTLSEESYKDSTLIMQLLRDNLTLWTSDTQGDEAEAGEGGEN
Efa HMGR inh: blocks class II HMG-CoA reductase of Enterococcus faecalis | purified E. faecalis HMGR, NADPH absorbance 340 nm kinetic | inhibition, % at 10 µM | actives 0.41% (n = 190,000) | AID 1066;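 active = inhibition above a set limit, the median over all tested compounds plus 3 SD, cut at about 9.5% in these data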;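 note: enzyme runs in reverse so mevalonate oxidation gives rising NADPH absorbance; 0% = complete reaction with DMSO and 100% = background rate lacking mevalonate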
m-calpain inh: calpain II (pig) inhibition | inhibition, % at 16 µM | AID 1236 | actives 0.37% (n = 220,000) | purified calpain II, fluorogenic peptide substrate, 30 min;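 active = inhibition above about 50%, limit read from the data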
* hit, by the source's call; i = inactive; . = no result shown; [ ] = dose if it differs, or a comment.

SMILES	L929 necroptosis	TNF necrop inh	ROMK primary	14-3-3 Bad inh	Efa HMGR inh	m-calpain inh
C#CCn1c(=NC(=O)c2ccc(Br)s2)sc2cc(NC(C)=O)ccc21	1	1	.	71*[fluorescence artefact?]	-8	-96
CC(=O)Oc1ccc(/C=C2/CCc3ccccc3C2=O)cc1	1	-16	.	-2	.	4
CCOC(=O)c1c(C)n(C)c2ccc(OC)c(NC(=O)CN3CCN(C(=O)c4ccco4)CC3)c12	2	-1	.	-13	1	-46
COC(=O)C1=C(C)N(C)C(=S)N(C)C1c1ccc(OC)cc1 (centres undefined)	0	1	1.2	-17	12*	0
CC1(C)CCCN(C(=O)c2ccc3c(c2NCCO)C(=O)c2ccccc2C3=O)C1	.	-5	-1.8	81*[fluorescence artefact?]	-4	9
N#Cc1cc([N+](=O)[O-])cnc1N(CCO)CCO	0	1	0.68	6	1	3
CSc1nc2ccc3nc(NC(=O)c4ccc(Cl)s4)sc3c2s1	1	1	.	-1	-3	-60
COc1cc(CN2CCC(C(=O)N3CCC(C)CC3)CC2)cc(Br)c1O	0	-5	.	79*	-4	-48
Cc1cccc(NC(=S)NC(=O)CCc2ccccc2)c1C	0	-1	0.027	2	-3	10
CC(=O)Nc1ccc(NC(=O)CCSCCc2ccccn2)cc1	0	-1	0.46	-7	-8	-15
Cn1cnnc1SCC(=O)Nc1cccc(S(=O)(=O)N2CCOCC2)c1	0	1	0.92	-4	-9	4
CCc1ccc(C(C(=O)NC2CCCC2)N(C(=O)/C=C/C(=O)Nc2cc(C)on2)c2ccccc2C)cc1 (centres undefined)	1	-2	0.18	-14	-3	-36
CCC(C(=O)OC)n1c(-c2ccccc2)nc2ccccc2c1=O (centres undefined)	0	0	0.43	-7	12*	11
CN(C(=S)NC1=CCS(=O)(=O)C1)C1CCCCC1	1	1	-0.5	-14	2	-4
CC(C)(C)c1ccc(C(=O)Nc2cccc([N+](=O)[O-])c2)cc1	18	0	0.46	-5	-3	50*
N#C/C(=C\c1ccc(O)c([N+](=O)[O-])c1)C(=O)NCc1ccccc1	0	1	1.6	2	-8	16
O=C(NCc1ccco1)/C(=C\c1ccco1)NC(=O)c1cccs1	-2	-1	0.29	9	-10	22
Cc1ccsc1C(=O)N1CCCC(C(=O)c2cc(F)ccc2F)C1 (centres undefined)	-1	2	-0.2	-4	-5	30
CCC(C)(C)c1ccc(OCCCC[n+]2ccccc2)c(C(C)(C)CC)c1	1	-13	-3.7*	1	-2	-6
Cn1c(N/N=C2\CCCc3ccccc32)nc2c1c(=O)n(Cc1ccc(F)cc1)c(=O)n2C	6	-7	.	96*	-5	-181
OCc1cn(-c2ccccc2)nc1-c1ccc(-c2nn(-c3ccccc3)cc2CO)cc1	1	-3	0.016	-11	-4	-72
C=CCNC(=S)Nc1cc(S(=O)(=O)N2CCOCC2)ccc1-n1cncn1	1	1	-0.05	1	-4	-6
CC(NC(=O)Nc1nnc(C(F)(F)F)s1)(C(F)(F)F)C(F)(F)F	21	-12	-3.5*	0	-4	36
Cc1ccc(Cl)c(OCCCCN(C)Cc2ccccc2)c1	0	-3	-0.66	77*	-2	2
COc1ccc(C2=NOC(C(=O)NCc3cccs3)C2)cc1OC (centres undefined)	0	-7	0.92	-11	-1	17
SMILES	L929 necroptosis	TNF necrop inh	ROMK primary	14-3-3 Bad inh	Efa HMGR inh	m-calpain inh
Cc1ccccc1C(=O)NNC(=O)Nc1ccccc1	3	1	0.061	-8	0	-7
CCOc1ccc(S(=O)(=O)NCCOC)cc1C	1	21	0.098	73*	-4	-26
O=C(CCC1CCCCC1)Nc1ccc(C(=O)c2ccncc2)cc1	62	3	0.016	-6	-2	51*
CCOc1cc(NC(=S)Nc2ccccc2OC)c(OCC)cc1NC(=O)c1ccccc1C	0	-5	.	-9	-5	12
Cc1cc(C)c2oc(C(=O)N(Cc3ccccc3)C3CCS(=O)(=O)C3)cc(=O)c2c1 (centres undefined)	-1	-3	.	-4	.	-20
N#Cc1cccc(NC(=S)Nc2ccccc2)c1	0	0	-0.56	-24	4	16
O=C(Nc1cccc(NC(=O)c2cccs2)c1)c1ccc2c(c1)OCCO2	2	2	-0.49	-8	-7	17
CN(C)/C=C1\C(=O)N(c2ccc(Cl)cc2)CS1(=O)=O	0	-3	.	-9	0	-13
Cc1ccc(-c2csc(=S)[nH]2)cc1	1	0	10*	-14	0	4
O=C(NC(=S)N1CCCCCC1)c1ccc(Cl)cc1Cl	-1	-1	7.1*	-4	-3	25
S=C1Cc2ccccc2N1	52	-26	0.91	11	.	55*
Cc1ccc(Nc2nc(COC(=O)COc3ccc(C=O)cc3)cs2)cc1	0	2	.	-12	3	-5
COc1cc(/C=N/NC(=O)C(=O)Nc2ccccn2)ccc1O	0	0	.	-6	-1	40
Cc1[nH]c2ccc(F)cc2c1CCN(Cc1cccnc1)C(=S)Nc1ccccc1	-1	1	-0.084	-12	2	22
CCOC(=O)CSc1nnc(CSc2nc3sc4c(c3c(=O)[nH]2)CCCC4)n1-c1ccccc1	0	-1	.	10	-3	-92
COc1cc2c(cc1NC(=S)NC(=O)/C=C/c1ccco1)oc1ccccc12	1	1	.	-1	-9	-7
C/C(N)=C(/C#N)C(=O)CSc1nnc(COc2ccccc2Cl)o1	0	-1	.	-8	-2	103*
CCCCC(=O)Nc1nn(CC(C)C)c2nc3ccccc3cc12	0	1	.	82*	3	-163
Cn1c(NCc2ccco2)nc2c1c(=O)n(Cc1ccc(Br)cc1)c(=O)n2C	0	-1	.	0	1	71*
CCOC(=O)c1c(NC(=O)c2cc(-c3ccc(O)cc3)on2)sc(C(C)=O)c1C	.	4	1.1	65	2	-17
N#C/C(=N\Nc1cccc(C(F)(F)F)c1)C(=O)c1csc(-c2cccnc2)n1	2	0	-3.8*	5	.	27
CCCCN(C(=O)CSc1cc(C)c2ccccc2n1)c1c(N)n(Cc2ccccc2)c(=O)[nH]c1=O	-1	-1	0.16	-7	1	-31
